Laboratory results as given in ChEMBL document CHEMBL3988442, “University of Dundee, Small-Polar-MMV Screening Library” (2021).
The campaign covered roughly 48,000 compounds. About 13,000 (27%) showed an effect of 50% or more. The list shows a part of the results.

test system: Wolbachia pipientis; assay: Anti-Wolbachia Cell-Based Screen; assay type: functional; parameters: scale not given: in the data most compounds retested in dose-response had high values; conditions: 5 µM

Compound | Percent Effect
CCn1c(Cn2cncn2)nnc1C1CCN(Cc2ccncc2)CC1 | -0.7206%
CCN1C(=O)C2(CCOCC2)c2cc(NC(=O)c3csnn3)ccc21 | 5.242%
Cc1nc(CN2C[C@@H]3COC[C@]3(COCC(=O)N(C)C)C2)cs1.O=C(O)C(F)(F)F | 99.96%
Cn1cccc1C(=O)N1C[C@@H]2C[C@@H](c3nnc(C4CC4)o3)O[C@@H]2C1 | 104.3%
COCCC(=O)N1CCC2(CCN(Cc3ccc(C)cc3)CC2)C1.O=C(O)C(F)(F)F | -24.32%
CC(O)c1cccc(N2CCC3(CCC(=O)N(CC(N)=O)C3)CC2)n1 (configuration not stated) | -13.92%
CCc1cc(NCC(N)=O)nc(N2CCCCC2)n1 | 3.256%
CC(C)C(=O)N1CCC(C2C(=O)Nc3ccccc32)CC1 (configuration not stated) | -15.74%
Cc1nc(N)nc(N2CCOc3ccc(CO)cc3C2)c1C | -10.79%
C[C@@H]1CN(C2CCCCC2)CC[C@@]1(O)C1CCOCC1 | 98.71%
CC(=O)N1CCCC2(C1)CN(c1nncs1)CCO2.O=C(O)C(F)(F)F (configuration not stated) | 117%
O=C(Nc1cc(Cl)ccc1Cl)NC1CCN(C2CCOC2)CC1 (configuration not stated) | -16.63%
Cc1nc(C)c(C(=O)N2CCc3nnc(C4CCCCN4C)n3CC2)o1 (configuration not stated) | 112.5%
CCn1c(C)cc(C(=O)NCc2ccc(CS(C)(=O)=O)cc2)c1C | 4.177%
CCOc1ncccc1NC(=O)NCC(O)c1ccccc1OC (configuration not stated) | -2.656%
CCC(C)NC(=O)CCn1ccc(C)n1 (configuration not stated) | 122.6%
Cc1cc(C(=O)N2C[C@@H]3COC[C@]3(CN(C)C)C2)sc1C.O=C(O)C(F)(F)F | -22.46%
COCCN1C[C@@H]2CN(c3cc(OC)ncn3)CCC[C@]2(C(=O)O)C1.O=C(O)C(F)(F)F | -26.02%
O=S(=O)(NCCSc1nccn1C1CC1)c1ccccc1 | 5.63%

Compound | Percent Effect
CCN(Cc1cnn(CC)c1)C(=O)Cn1c(=O)c(C)nc2ccccc21 | -5.598%
COc1cccc(-c2noc(C3CCN(CC4CCCCC4)C3)n2)c1.Cl (configuration not stated) | 96.8%
CC(C)(C)c1cc(NC(=O)C2COCCO2)n(-c2ccccn2)n1 (configuration not stated) | -13.16%
N#Cc1ccccc1CN1C[C@@H]2CC[C@H](C1)N(CC1CC1)C2=O | -10.09%
CNc1nc2c(s1)C(=O)CN(C(=O)NCc1ccccc1)C2 | -1.017%
CCc1nccn1-c1cccc(C2CCCN2S(=O)(=O)N(C)C)n1 (configuration not stated) | 103.4%
Cc1ccc(CNCc2c(C)nn(C)c2N(C)C)cn1 | -12.73%
COCC(=O)N1CCC(c2cc(-c3ccc(N)nc3)cc(C)n2)CC1 | 134.8%
Cc1ncccc1C(=O)NCc1ccccc1CN(C)Cc1ccco1 | 15.52%
CSc1ccc(-n2ccnc2-c2cc3n(n2)CCNC3)cc1 | -5.547%
Cc1cc(C)c2cc(CNCc3cccnc3)c3nn(C)c(=O)n3c2c1 | 113.3%
COc1cccc(C2CN(CCc3ccncc3)CCO2)c1 (configuration not stated) | 114.5%
COCCN1CCC2(CC1)CC(OCC1CC1)c1ccc(C)cc12 (configuration not stated) | -29.1%
CNC(=O)c1sccc1S(=O)(=O)Nc1ccc(C)cc1 | 10.06%
COc1ccc(C2OC(COc3ccccc3Br)=NN2C(C)=O)cc1 (configuration not stated) | -8.819%
Cc1cnn(CC2CCCN2C(=O)c2ccc(Cl)cc2F)c1 (configuration not stated) | 130.9%
CN(C)CCn1ccnc1C1CCN(C(=O)CCC(F)(F)F)CC1 | -12.98%
CC(C)COC(C)C(=O)NCc1ccc(F)cc1 (configuration not stated) | 52.08%
CNS(=O)(=O)c1ccc(C(=O)NCCNc2ncccn2)cc1 | 1.025%

Compound | Percent Effect
COc1ccc(Cl)cc1NC(=O)N(C)CC(O)COCCOC(C)C (configuration not stated) | -8.214%
CN(Cc1ccsc1)Cc1nc(-c2ccncc2)no1 | -1.44%
CO[C@H]1C[C@@H](O)C12CCN(C(=O)CCSCc1ccc(F)cc1)CC2 | 11.02%
O=C(O)C(F)(F)F.O=C(O)C(F)(F)F.O=C(c1ccncc1)N1CC2(CCNCC2)c2cc(Cl)ccc21 | 113.8%
COC(=O)CNC(=O)C(C(C)C)n1cnc2cc(F)c(F)cc21 (configuration not stated) | -6.926%
CN(C)C(=O)C1CCN(c2cncc(-n3cccn3)n2)CC1 | 6.063%
Clc1ccccc1C1(c2ccnc(-c3ncccn3)n2)CCNCC1 | -1.363%
Cc1nc2n(n1)CC(NCc1nc3ccccc3o1)CC2 (configuration not stated) | 12.54%
COc1ccc(CNCc2cc(Br)c3c(c2)OCO3)cc1 | -3.854%
CC(=O)N1CCCn2nc(CNc3cc(C)ncn3)cc2C1 | 18.58%
O=C(c1ccc(Cl)cc1)N1CCC(N2CCCNC2=O)CC1 | 102%
O=C1CC2(CCSC2)C(=O)N1Cc1ncc(-c2ccccc2)o1 (configuration not stated) | -14.26%
COc1ccc(NC(=O)NCC(O)c2ccc(F)cc2F)c(OC)c1 (configuration not stated) | 9.274%
CN(Cc1ccco1)C(=O)Nc1ccc(=O)n(C)c1 | 2.905%
COc1ncccc1CNC1CCc2c(ccc(=O)n2C)C1.O=C(O)C(F)(F)F.O=C(O)C(F)(F)F (configuration not stated) | 100.1%
O=C1N(c2ccc(F)cc2)Cc2n[nH]c(=O)n21 | 2.178%
COc1ccc(NC(C)C(=O)N2CCCC2)cn1 (configuration not stated) | 2.582%
CCS(=O)(=O)N1CCCC2(CCCN2C(=O)c2cn(C)cn2)C1 (configuration not stated) | 0.7731%
CN(C)C(=O)c1cccc(NC(=O)CN2CCCCC2C2OCCO2)c1 (configuration not stated) | -9.797%
